Bioassay records: PubChem, National Center for Advancing Translational Sciences (NCATS)
An excerpt weighted towards active compounds, which were near 7.3% of everything screened.
VACV mCherry inh: vaccinia inhibition (mCherry reporter). Vaccinia virus mCherry reporter infection, fluorescence. Potency, µM (doses to about 36.5 µM), without a hit: top-dose activity change, negative = inhibition, usual class: inhibitors. hit rate 0.63% among 310,000; calls by dose curve; tested in A549 cells; also: potency is read from the fitted curve at half-maximal effect; nearly all actives have a fitted effect of over 35% in size
HCMV antiviral: blocks human cytomegalovirus replication; HFF cells, HCMV-luciferase reporter, 72 h; stronger effect = lower value; activity change, negative = inhibition, % at 57.5 µM; hit rate 4.5% among 410,000; AID 1259415; in the data active = activity change below about -60%; inconclusive = no clear call, values can overlap the other calls; inactive = above about -39%
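Cell-based, HFFs, 1000 cells/well, 16 h 37C; cpds in DMSO + HCMV-luc, MOI 1 PFU/cell; 72 h 37C; OneGlo luminescence after 5 min RT; norm. to buffer vs Salinomycin 10uM.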
HCV inhibitor: blocks hepatitis C virus | Potency, µM (doses to about 41.8 µM), inactives show at the highest dose activity change, negative = inhibition, hits mostly inhibitors | hit rate 3.4% among 340,000 | Huh7.5.1 HCVcc-Cre infection, luciferase reporter, 44 h; active = well fitted inhibition curve with a large enough effect; inconclusive = small, poorly fitted or top-dose-only effect, or another doubt; inactive = no such curve, though single readings can be large or run the other way; also: potency is read from the fitted curve at half-maximal effect
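Reporter virus HCVcc-Cre (~0.5 moi) infects cells exposed to compound; seeding density 1,000 cells/well with 4 h settling beforehand. Luminescence, 15 sec read, taken 44 h post-infection following a 15 min RT substrate incubation.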
VACV Venus inh: inhibitors of vaccinia virus (Venus reporter) | Vaccinia virus Venus reporter expression, fluorescence | Potency, µM (doses to about 36.5 µM), for inactives: top-dose activity change, negative = inhibition, usual class: inhibitors | hit rate 0.46% among 330,000 | AID 720580; calls by dose curve; tested in A549 cells; also: potency is read from the fitted curve at half-maximal effect; nearly all actives have a fitted effect of over 30% in size
FMDV inh: foot and mouth disease virus antiviral activity; FMDV antiviral cell-based qHTS; Potency, µM (doses to about 57.9 µM), inactives show top-dose activity change, negative = inhibition, hits mostly inhibitors; hit rate 1.2% among 410,000; AID 1159524; calls by dose curve; tested in HEK293T cells; also: read-out not given here; potency is read from the fitted curve at half-maximal effect; nearly all actives have a fitted effect of over 45% in size
* marks the source's active call; other numbers are inactive results; i = inactive; ? = inconclusive; / = no result given; + = active, no number; [ ] = remark or other dose. % is scaled to controls: 0 for no effect and ±100 for the full control effect.

SMILES | VACV mCherry inh | HCMV antiviral | HCV inhibitor | VACV Venus inh | FMDV inh
CN1C2CCC1CC(OC(=O)c1cc(Cl)cc(Cl)c1)C2 (configuration not stated) | / | 17.2 | 14.1µM* | -14.1% | ?
CCOc1ccc(C(=O)Nc2ccccc2C(=O)OCc2cc(=O)n3nc(C4CC4)sc3n2)cc1 | -7.9% | 15.2 | / | -6.8% | 1.0%
CC(C)c1nnc(NC(=O)c2c(O)c3cccc4c3n(c2=O)CCC4)s1 | -22.8% | -96.2* | ? | -12.4% | -10.4%
Cc1ccc(NC(=O)c2ccc(Cl)c(N3C(=O)C=CC3=O)c2)cc1 | / | -12.0 | 5.9% | ? | 39.8µM*
Cc1cc(C)c(C(=O)CSc2nnc(N)s2)cc1C | -0.1% | 7.9 | -25.0% | -0.4% | 6.0%
Cc1cc(/C=N/O)c(C)n1-c1ccccc1 | -14.7% | -33.2 | -1.2% | -18.0% | 23.9%
COc1cc(C(C)=O)ccc1OCC(=O)Nc1ccc(C)c(S(=O)(=O)N2CCCCCC2)c1 | / | -0.1 | 3.98µM* | / | ?
CCc1ccc(NC(=O)c2nc(SCc3ccccc3F)ncc2Cl)cc1 | -20.4% | / | / | -16.3% | /
Cc1ccc(SCC(=O)NC2CCS(=O)(=O)C2)cc1 (configuration not stated) | i | -64.7* | -3.4% | -1.9% | -2.3%
Cc1ccc(CC(=O)Nc2nc3c(s2)CCCC3)cc1 | 8.91µM* | -72.5* | -25.1% | -6.1% | 25.0%
COc1ccc(S(=O)(=O)NCCc2c(C)nn(C)c2Oc2ccccc2)cc1 | / | -19.3 | ? | / | -3.0%
C[C@]12CCCCC3=CC(=O)C=C[C@@]31OCC2 | / | -0.2 | / | / | /
Cc1ccccc1Cn1c(CN2CCc3ccccc3C2)nc2c1c(=O)n(C)c(=O)n2C | -18.4% | 0.3 | ? | -7.6% | /
Cn1c(N)c(C(=O)COC(=O)/C=C/c2ccc(Cl)cc2)c(=O)n(C)c1=O | -13.8% | -29.7 | -29.6% | -21.4% | ?
CC(=O)c1cccc(NC(=O)CN2C(=O)c3cccnc3Sc3ccccc32)c1 | 4.5% | 76.7 | / | -5.4% | 7.8%
COC(=O)c1ccc(NC(=O)CSc2nncn2-c2ccccn2)cc1 | i | -71.8* | 5.2% | 0.0% | 10.7%
O=C(NCCc1c[nH]c2ccccc12)c1cccc(S(=O)(=O)Nc2ccccc2Cl)c1 | ? | -99.8* | 8.6% | -22.5% | -18.6%
CCSC1(SCC)N=C(N)C2(C#N)C(c3ccc(F)cc3)C12C#N (configuration not stated) | -14.8%[1.46 µM] | -107.1* | 1.0% | -13.2% | 14.1µM*
FC(F)(F)c1ccc(Nc2cc3c(cn2)ncn3CC2CC2)cc1 | / | 6.7 | / | / | /
CC(C)C(=O)Nc1ccc(Br)cc1Cl | i | ? | 11.2% | -6.7% | -8.2%
CCOc1cccc2sc(N(Cc3cccnc3)C(=O)C3CCCCC3)nc12 | -22.6% | + | / | -8.2% | -2.7%
CCOC(=O)c1cccc(NC(=O)c2cc3c(-c4cccc(OC)c4)nn(C)c3s2)c1 | -1.8% | -7.1 | / | -3.2% | ?
O=C(NC(=S)Nc1ccc(Oc2ccc(Cl)cc2)cc1)c1ccccc1 | -7.9% | -87.0* | ? | -29.2% | -21.5%
COc1cc(CNCc2ccccn2)ccc1OCc1c(Cl)cccc1Cl | -25.6% | -15.2 | 11.2µM* | -26.4% | 0.0%
CCn1c(C)cc(/C=C2\NC(=O)N(Cc3ccc(Cl)cc3)C2=O)c1C | / | -20.7 | 12.6µM* | / | -6.1%
O=C1C=C(c2ccccc2)C(=O)N1Nc1ccccc1 | -8.2% | 30.3 | ? | -16.2% | 35.5µM*
COc1ccc(-c2csc(Nc3cc(C)ccn3)n2)cc1OC | ? | -10.8 | 10µM* | -26.1% | -55.3%
COc1ccc(NC(=O)c2cnc[nH]2)cc1 | 4.3% | 76.8 | / | 4.3% | 24.0%
N#CCC(=O)N/N=C/c1cc(-c2ccccc2)n(-c2ccc(Cl)cc2)c1-c1ccccc1 | -17.8% | ? | ? | -1.9% | 25.1µM*
CCn1nc(-c2ccc(C)cc2)nc2c(=O)n(C)c(=O)nc1-2 | 2.51µM* | / | / | 3.16µM* | /
